Assay [1] addresses 6-phosphogluconate dehydrogenase, decarboxylating (Homo sapiens) (UniProt P52209). The assay can be described thus: inhibition of human phosphogluconate dehydrogenase – biochemical, recombinant enzyme, NADPH absorbance, primary screen (AID 1159550). As to conditions: recombinant 6PGD, NADPH absorbance 341 nm; at 10 µM; stronger effect = higher value.
The nature of assay [2]: Wnt pathway potentiators raising nuclear beta-catenin – imaging, WNT3A-conditioned medium, mouse C2C12, NPC library, primary screen (AID 1117326; in the data active means nuclear beta-catenin stimulation mostly above about 4.2%, no sharp cut-off; inactive means mostly below about 10%; further: reference of the scale not given here). To be noted: stronger effect = higher value.
Assay [3] in a line: growth inhibition of GSK3B-pretreated HCT116 cells – cell-based, CellTiter-Glo, 0.2 to 20 µM (AID 1117336;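 active means compounds lowering colon cancer cell viability after pretreatment blocking the GSK3B kinase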). To be noted: HCT116 viability after GSK3B inhibitor, at 20 µM, stronger effect = higher value.
Assay [4] can be described thus: HCT116 colon cancer cell growth inhibition, primary screen, CellTiter-Glo luminescence, NPC library (AID 1117342;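 active means compounds that lower survival of HCT116 colon cancer cells in the luminescence readout, no numeric limit stated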). As to conditions: at 20 µM (top of the series).
Assay [5] is described as follows: reduced SW480 viability measured with CellTiter-Glo, NPC library, primary (AID 1117343;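 active means compounds that lower viability of the colon cancer cells in the luminescence readout, with no numeric limit stated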). To be noted: CellTiter-Glo luminescence; at 20 µM (top of the series).
Assay [6] is described as follows: NPC library primary testing for decreased DLD-1 cell viability via CellTiter-Glo (AID 1117346;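 active means compounds that lower survival of DLD-1 colon cancer cells in the luminescence readout, no cutoff given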). As to conditions: DLD-1 viability, CellTiter-Glo luminescence; at 20 µM (top of the series).
A short description of assay [7]: stimulators of insulin release from INS-1E, primary screen, cell-based, 5 mM glucose, NPC library (AID 1117329;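 active means compound raises insulin release from rat beta cells at 5 mM glucose, no numeric limit stated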; further: reference of the scale not given here). As to conditions: rat INS-1E insulin secretion, at 10 µM, stronger effect = higher value.
Assay [8] in a line: GLP1 release stimulators, primary, NCI-H716, NPC library (AID 1117341;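 active means compound raises GLP1 secretion from the human gut endocrine cells, with no numeric limit stated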; further: reference of the scale not given here). To be noted: NCI-H716 cells, at 10 µM, stronger effect = higher value.
Assay [9] can be described thus: viability loss with induced miR-34 in A549 – imaging, A549 dox-inducible miR-34, nuclei and caspase counts, primary screen (AID 1347080;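 active means compounds whose cell count with miR-34 switched on is under 0.7 times the count with it off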). To be noted: A549 miR-34 inducible, Hoechst nuclei count, 48 h.
The nature of assay [10]: MELAS cybrid and Rieske KO viability enhancers – cell-based, MELAS cybrids, Rieske KO mouse fibroblasts, CellTiter-Glo, primary screen (AID 1508586;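 active means mean z-score across replicates of 1.96 or higher in either the MELAS or the Rieske mutant cell line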;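 further: z relative to plate mean and SD of compound and empty wells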). As to conditions: low glucose.
Assay [11] is described as follows: galactose survival enhancers in mitochondrial complex I cybrids – cell-based, galactose medium, ATP luminescence, primary screen (AID 1645843;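 active means z-score of at least 1.8 in each of two replicates, scored against plate mean and spread of sample wells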;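 further: positive z means more ATP and so rescue of galactose-driven cybrid death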). As to conditions: complex I mutant cybrid cells, 72 h, stronger effect = higher value.
In assay [12] the test system is Aerobactin synthetase IucA (Klebsiella pneumoniae, hypervirulent). The experiment in a line: biochemical IucA inhibition screen of LOPAC library by absorbance (AID 1346212; call rule not given here;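 further: 100% = no compound wells and 0% = no enzyme wells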). As to conditions: IucA enzyme assay, absorbance (OD) readout; stronger effect = lower value;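 tested at 8 µM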.

The values below come from PubChem BioAssay.

Each structure is given as a SMILES string. Activity calls are given as the source filed them.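 How the source made its calls, unless noted: active means at least 20% inhibition of 6-phosphogluconate dehydrogenase activity; inactive means the rest.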

Chain of 6-phosphogluconate dehydrogenase, decarboxylating (Homo sapiens) (P52209 whole entry, looked up): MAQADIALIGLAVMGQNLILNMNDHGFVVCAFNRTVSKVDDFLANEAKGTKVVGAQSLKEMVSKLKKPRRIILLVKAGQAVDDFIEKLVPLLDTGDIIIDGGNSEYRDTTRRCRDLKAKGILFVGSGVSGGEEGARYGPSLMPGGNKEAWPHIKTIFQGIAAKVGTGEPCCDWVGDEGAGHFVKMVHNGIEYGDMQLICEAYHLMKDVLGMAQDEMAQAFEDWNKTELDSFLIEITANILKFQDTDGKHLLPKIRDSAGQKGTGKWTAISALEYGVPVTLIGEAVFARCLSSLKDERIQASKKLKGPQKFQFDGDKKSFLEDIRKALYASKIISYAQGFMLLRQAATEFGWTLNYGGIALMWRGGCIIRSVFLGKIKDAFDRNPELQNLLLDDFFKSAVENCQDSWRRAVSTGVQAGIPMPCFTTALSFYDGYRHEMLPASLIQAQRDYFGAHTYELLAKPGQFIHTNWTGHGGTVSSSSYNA

For the molecule `ClC1=C(Cl)C2(Cl)C3C(Cl)C(Cl)CC3C1(Cl)C2(Cl)Cl` (configuration not stated), the inhibition in [1] is -19% (inactive).
In the case of `O=C1NCN(c2ccccc2)C12CCN(CCCOc1ccc(F)cc1)CC2`, the nuclear beta-catenin stimulation is 0.4% (inactive) in [2] (at 10 µM) and 8.5% in assay [2] (stimulation, at 2 µM). For the same molecule, the viability decrease in [3] was 84.2% (active). Further, the inhibition of viability in assay [4] was 59.4% (active). The figures for the viability decrease (inhibition) in assay [5] and in assay [6] were 91% (active) and 87.1% (active), respectively.
Take `O=C(NC(=O)c1c(F)cccc1F)Nc1ccc(Cl)c(Oc2ncc(C(F)(F)F)cc2Cl)c1`: the nuclear beta-catenin stimulation was 1.2% (inactive) in [2] (at 10 µM) and -0.3% in [2] (stimulation, at 2 µM). Besides, in assay [7], the insulin secretion stimulation is 0.25% (inactive). Also, the GLP1 secretion stimulation in assay [8] is -8.7% (inactive).
For the molecule `CC(=O)OC1CCC2(C)C(=CCC3C4CCC(=O)C4(C)CCC32)C1` (configuration not stated), the inhibition in [1] was 2.3% (inactive).
For `CC(C)N(C(=O)CCl)c1ccccc1`, in [1], the inhibition was -9.5% (inactive).
`COc1ccc(C(c2ccc(OC)cc2)C(Cl)(Cl)Cl)cc1`: the inhibition in [1] is -1.01% (inactive).
Turning to `c1ccc2c(c1)Sc1ccccc1N2CC1CN2CCC1CC2` (configuration not stated), the nuclear beta-catenin stimulation was 50.9% (active) in [2] (at 10 µM) and -0.7% in assay [2] (stimulation, at 2 µM). Besides, in assay [7], the insulin secretion stimulation was 11.5% (inactive). The GLP1 secretion stimulation in assay [8] is 26.8% (active). Besides, the fold change in assay [9] (stronger effect = lower value) is 0.854 (inactive); in [9] (measured here: relative caspase fold change +Dox/-Dox), 0.648. Further, the cell count in [9] (measured here: total cells with miR-34 induction, stronger effect = lower value) is 6390; in assay [9] (measured here: total cells without miR-34 induction), 7490. The z-score in assay [10] (MELAS cybrid survival, CellTiter-Glo 48 h, stronger effect = higher value) is -0.772 (inactive); in assay [10] (Rieske KO mouse fibroblast survival, CellTiter-Glo 72 h) it was -0.213; in [11] it was -2.58 (inactive).
With `CC(=O)OC1CC(OC2C(O)CC(OC3C(O)CC(OC4CCC5(C)C(CCC6C5CC(O)C5(C)C(C7=CC(=O)OC7)CCC65O)C4)OC3C)OC2C)OC(C)C1OC1OC(CO)C(O)C(O)C1O` (configuration not stated), the inhibition in [1] was 7.01% (inactive).
Take `COC(=O)C(Cl)C(=O)OC`: the nuclear beta-catenin stimulation was 0.3% (inactive) in assay [2] (at 10 µM) and 6.8% in [2] (stimulation, at 2 µM). Moreover, in [3], the viability decrease is 51.9% (active). For the same molecule, the inhibition of viability in assay [4] was 37.3% (inactive). Moreover, the viability decrease (inhibition) was -7.9% (inactive) in assay [5] and 3.4% (inactive) in assay [6].
In the case of `CCc1cccc(C)c1N(C(=O)CCl)C(C)COC` (configuration not stated), the inhibition in assay [1] is 3.27% (inactive).
As to `OC1C[C@H]2CCC[C@@H](C1)N2Cc1ccccc1` (some centres not stated), the inhibition in [1] was 1.32% (inactive).
For `C=CCN1CC[C@]23CCCC[C@H]2[C@H]1Cc1ccc(O)cc13`, the nuclear beta-catenin stimulation in assay [2] (at 10 µM) is 3.5% (inactive); in assay [2] (stimulation, at 2 µM), 0.3%. Moreover, in [7], the insulin secretion stimulation was 12.2% (inactive). Besides, the GLP1 secretion stimulation in assay [8] was 8.3% (inactive). Besides, in assay [12], the remaining activity was 94.8% (inactive).
On to `CNC(=O)Oc1cccc2c1OC(C)(C)O2`, for which the inhibition in [1] is -4.88% (inactive).
For `CC1(C)[C@H](C=C(Cl)Cl)[C@@H]1C(=O)OCc1c(F)c(F)cc(F)c1F`, the nuclear beta-catenin stimulation was -2.8% (inactive) in [2] (at 10 µM) and -1.8% in assay [2] (stimulation, at 2 µM). Also, in [7], the insulin secretion stimulation is 0.45% (inactive). The GLP1 secretion stimulation in assay [8] is -5.4% (inactive).
On to `CCC(C)C(=O)c1c(O)c(C)c2oc3c(C)c(O)c(C(=O)C(C)CC)c(O)c3c2c1O` (configuration not stated), for which the inhibition in assay [1] was 4.14% (inactive).
Same read-out and setting: in the case of `CO[C@H]1C[C@H](O[C@H]2CC[C@]3(C=O)[C@H]4CC[C@]5(C)[C@@H](C6=CC(=O)OC6)CC[C@]5(O)[C@@H]4CC[C@]3(O)C2)O[C@H](C)[C@H]1O` it was -5.2% (inactive); in that of `O=C(CC[N+](=O)[O-])OC[C@H]1O[C@@H](O)[C@H](OC(=O)CC[N+](=O)[O-])[C@@H](OC(=O)CC[N+](=O)[O-])[C@@H]1OC(=O)CC[N+](=O)[O-]`, 0.279% (inactive).
With `COc1cc2c(cc1OC)C(=O)c1ccc(OC)c(OC)c1OCC(=O)C2`, in assay [1], the inhibition was -4.44% (inactive).
In the case of `Cc1ccc2cc3c(ccc4ccccc43)c3c2c1CC3`, the inhibition in assay [1] was -6.1% (inactive).
Same read-out and setting: in the case of `COP(=O)(OC)OC(Br)C(Cl)(Cl)Br` (configuration not stated) it was -10.9% (inactive).
The same measure, in the same setting: in the case of `C[C@H]1CC[C@]2(NC1)O[C@H]1C[C@H]3[C@@H]4CC[C@H]5C[C@@H](O[C@@H]6O[C@H](CO)[C@H](O[C@@H]7O[C@H](CO)[C@@H](O)[C@H](O[C@@H]8OC[C@@H](O)[C@H](O)[C@H]8O)[C@H]7O[C@@H]7O[C@H](CO)[C@@H](O)[C@H](O)[C@H]7O)[C@H](O)[C@H]6O)CC[C@]5(C)[C@H]4CC[C@]3(C)[C@H]1[C@@H]2C` it was 1.84% (inactive); in that of `Cn1c(=O)c2c(ncn2CCCl)n(C)c1=O`, -2.23% (inactive).
